Source: PubChem
In the library only some 15% were active in any assay of this set; here they are far more common.
SARS PLP yeast – inhibitors of SARS-CoV papain-like protease in yeast. S. cerevisiae expressing SARS-CoV PLpro, growth rescue. Potency, µM (doses to about 32.9 µM), for inactives: at the top dose activity, positive = growth rescue, actives largely listed as activators. 330,000 compounds, 0.19% hits. AID 485353; calls by dose curve; further: potency means the concentration at half of the fitted maximal effect; 0% is about no effect; nearly all actives have a fitted effect of over 55% in size
Pf growth 48h – P. falciparum growth inhibition at 48 hours (one generation); Potency, µM (doses to about 28.7 µM), for inactives: at the top dose activity change, negative = inhibition, hits mostly inhibitors; 310,000 compounds, 5.9% hits; P. falciparum luciferase growth in erythrocytes, 48 h; further: potency means the concentration at half of the fitted maximal effect; on the % scale 0 is the no-effect control and ±100 the full control effect
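Erythrocytes infected with P. falciparum carrying an integrated firefly luciferase reporter (2% hematocrit, 0.1% parasitemia final) were exposed to compounds in RPMI 1640 with 0.5% Albumax at 37 C, 5% CO2. Growth inhibition was scored as reduced luminescence.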
Sm TGR block – blocks Schistosoma mansoni thioredoxin glutathione reductase | Q962Y6 | purified TGR, DTNB reduction, TNB absorbance 405 nm | Potency, µM (top dose mostly 114 µM), inactives show at the highest dose activity change, negative = inhibition, hits mostly inhibitors | 360,000 compounds, 3% hits | AID 485364; further: potency means the concentration at half of the fitted maximal effect; on the % scale 0 is the no-effect control and ±100 the full control effect; nearly all actives have a fitted effect of over 60% in size
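TGR 20 nM + NADPH 100 uM (dispensed conc.), cpd preinc 15 min RT; start with NADPH (500 uM addition) then DTNB (15 mM addition). Kinetic TNB absorbance, 405 nm filter. Four-parameter Hill fit across titration.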
HCV inhibitor – inhibitors of hepatitis C virus infection | Huh7.5.1 HCVcc-Cre infection, luciferase reporter, 44 h | Potency, µM (titrated, usually from 41.8 µM), inactives show top-dose activity change, negative = inhibition, hits mostly inhibitors | 340,000 compounds, 3.4% hits | AID 651820; further: potency means the concentration at half of the fitted maximal effect; on the % scale 0 is the no-effect control and ±100 the full control effect
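Whole-lifecycle infectious HCVcc-Cre system; cells 1,000/well, compound then virus (~0.5 moi) added 4 h after plating, 44 h culture. Luciferase read 15 sec following 15 min substrate incubation, room temp.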
Pf growth 96h – inhibits malaria parasite growth, 96 h | P. falciparum luciferase reporter growth, 96 h | 320,000 compounds, 6.9% hits | Potency, µM (series often up to 28.7 µM), for inactives: at the highest dose activity change, negative = inhibition, hits mostly inhibitors; further: potency means the concentration at half of the fitted maximal effect; on the % scale 0 is the no-effect control and ±100 the full control effect
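Plates of compound plus infected erythrocytes (2% hematocrit, 0.05% parasitemia final) incubate 96 hours, 37 C, 5% CO2. Detection reagent added; reduced luminescence from the parasites' luciferase reporter flags inhibition.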
HCMV inh – inhibitors of human cytomegalovirus; 410,000 compounds, 4.5% hits; HFF cells, HCMV-luciferase reporter, 72 h; active compounds read low; activity change, negative = inhibition, % at 57.5 µM; in the data active means activity change below about -60%; inconclusive means no clear call, values can overlap the other calls; inactive means above about -39%; further: on the % scale 0 is the no-effect control and ±100 the full control effect
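Two compound doses tested in HFFs infected with HCMV-luciferase, MOI 1 PFU/cell, 72 h at 37C. Lysate luminescence read with OneGlo; data normalized against buffer-only and 10uM Salinomycin inhibitor controls.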
* marks the source's active call; other numbers are inactive results; ? = inconclusive; nt = no result shown; [ ] = dose if it differs, or a comment. Unless noted, the call rests on the fitted dose curve; in most records, active means well fitted curve in the direction sought with a large enough effect; inconclusive means small, poorly fitted or top-dose-only effect, or another doubt; inactive means no such curve, though single readings can be large; an effect the other way counts as inactive or inconclusive.

SMILES	SARS PLP yeast	Pf growth 48h	Sm TGR block	HCV inhibitor	Pf growth 96h	HCMV inh
COc1ccc(OC)c(-n2c(CN3CCC(C(N)=O)CC3)nc3ccccc3c2=O)c1	5.4%	20.3%	?	14.7%	19.0%[5.75 µM]	19.7
Cc1onc(-c2c(F)cccc2Cl)c1C(=O)Nc1cc2cc([N+](=O)[O-])ccc2oc1=O	nt	nt	nt	nt	nt	-16.0
Cc1ccc2c(Cl)c(C(=O)NCC3CCCO3)sc2c1 (stereo not given)	-4.4%	313.9%	3.3%	2.24µM*	93.3%	109.1
Cc1onc(-c2c(Cl)cccc2Cl)c1C(=O)N=C(N)N1CC(C)OC(C)C1 (stereo not given)	0.4%	3.29µM*	5.6%	-12.7%	11.7µM*	-1.2
O=C(c1ccccc1)C1C(c2ccccc2)C1[N+](=O)[O-] (stereo not given)	-0.2%	4.3%	8.1%	0.1%	17.4%	-2.6
COC(=O)C1=C(O)/C(=C\c2ccc(OCC(=O)Nc3ccccc3)cc2)N=C1C	?	-4.3%	1.9%	1.0%	26.7%	-23.2
Cc1cccc(N(CC(=O)NCCc2ccccc2)S(=O)(=O)c2ccccc2)c1C	nt	nt	0.6%	nt	nt	-10.3
COc1cc(Cl)c(S(=O)(=O)N2CCCC2)cc1Cl	-0.4%	24.9%	?	3.1%	?	-24.2
C(#CCN1CCOCC1)COCc1ccccc1	-2.3%	37.9%	0.0%	4.5%	10.4µM*	37.8
Cc1ccc(Cn2cnc3c(oc4ccccc43)c2=O)cc1	nt	nt	-6.0%	nt	nt	43.1
Oc1cc(O)cc(/C=C/c2ccc(O)c(O)c2)c1	nt	-2.6%	22.4µM*	0.562µM*	1.3%	117.0
CCOc1cc(N2CCOCC2)c(OCC)cc1NC(=O)Cc1cccc2ccccc12	17.2%	nt	-11.1%	14.1µM*	?	1.2
CCC(C)NC(=O)CCc1c(C)nc2cc(-c3ccc(OC)cc3OC)nn2c1C (stereo not given)	nt	nt	-1.2%	nt	nt	-3.1
COc1cc([N+](=O)[O-])c2nc(C)ccc2c1[N+](=O)[O-]	nt	nt	nt	6.31µM*	nt	-3.4
O=C(Nc1nc(-c2ccc(Br)cc2)ns1)c1ccccc1F	nt	nt	1.4%	nt	nt	6.5
C=CCC[C@H](Cc1ccc(F)cc1)C(=O)OC[C@@H](Cc1c[nH]c2ccccc12)NC(=O)[C@@H](CC=C)CC(=O)NCCO	-8.1%	nt	nt	?	nt	13.6
CCc1ccc2c(c1)C(NC(C)=O)C(=O)N2CCN1CCOCC1 (stereo not given)	-2.0%	13.6%	89.1µM*	11.1%	-7.3%	76.8
S=C1SCN(CC2CC2)CN1CC1CC1	3.2%	?	10.8%	?	5.22µM*	-77.1*
COc1cc(OC)cc(C(=O)NCCCCCCNC(=O)c2cc(OC)cc(OC)c2)c1	0.9%	?	1.0%	7.08µM*	?	14.7
Nc1c(-c2nc(-c3cccs3)no2)nnn1-c1cccc(F)c1	nt	nt	6.3%	nt	nt	72.3
Cc1ccc(S(N)(=O)=O)cc1NC(=O)c1c(-c2c(Cl)cccc2Cl)noc1C	nt	nt	-2.4%	nt	nt	-0.8
Cc1cc(C)c(-c2csc(NC(=O)/C=C/c3cccs3)n2)c(C)c1	-11.4%	-20.3%	0.3%	10µM*	11.7µM*	-100.1*
CN(C)C(=O)CSc1nc(-c2ccccc2)nc2c1CCCC2	-12.2%	?	-14.1%	?	9.28µM*	-17.1
CCN(CC)S(=O)(=O)c1nnc(NC(=O)c2ccco2)s1	-6.4%	-3.2%	-35.3%	12.6%	?	5.2
N#Cc1cc2c(nc1S(=O)(=O)Cc1ccccc1)CCCC2	0.2%	4.1%	0.6%	13.0%	16.4%	-63.1*
SMILES	SARS PLP yeast	Pf growth 48h	Sm TGR block	HCV inhibitor	Pf growth 96h	HCMV inh
NS(=O)(=O)c1ccc(-c2ccc(/C=C3\NC(=S)NC3=O)o2)cc1	9.1%	5.0%	8.91µM*	3.8%	4.7%	7.5
COc1cccc(C(=O)Nc2cc3c(cc2C(C)=O)OCCO3)c1	6.8%	39.8%	-1.1%	?	10.4µM*	74.0
O=C(CCCN1C(=O)c2cccc3cccc(c23)C1=O)N1CCN(c2ccccn2)CC1	-3.2%	-1.4%	4.9%	-18.5%	-26.1%	-22.3
C/C(=N\NC(=O)c1c(C)nc2ccccn12)c1ccccc1F	7.2%	-3.0%	3.0%	-13.9%	1.7%	-5.8
CC(=O)Nc1ccccc1C(=O)N1CCN(Cc2ccc3c(c2)OCO3)CC1	0.5%	17.1%	-12.7%	11.0%	-16.2%	17.5
COC(=O)c1ccc(C(c2c(N)n(Cc3ccccc3)c(=O)n(C)c2=O)N2CCOCC2)cc1 (stereo not given)	4.4%	?	22.4µM*	2.3%	-15.1%	-13.8
CCOC(=O)C1=C(O)/C(=C\c2ccc(CNS(=O)(=O)c3ccc(Br)cc3)o2)N=C1C	29.0%	-5.8%	39.8µM*	-21.3%	-14.6%	-20.4
COC(=O)c1ccc(NC(=O)c2ccc3c(c2)OCO3)cc1	-1.5%	97.3%	-7.1%	?	14.7µM*	16.1
Cc1ccc(C)c(S(=O)(=O)N2CCCOC2CNC(=O)C(=O)NCc2ccc3c(c2)OCO3)c1 (stereo not given)	-8.7%	-16.6%	2.2%	-24.2%	?	47.9
C/C(=N/NC(N)=S)c1ccc(Br)s1	-0.8%	14.7µM*	-12.6%	?	-3.0%	?
CCN1C(=O)C(=Cc2ccc(N3CCOCC3)o2)C(=O)N(CC)C1=S	1.4%	1.0%	-25.2%	7.0%	0.0%	23.6
CCOc1ccc(-c2nc(Cn3c(=O)cc(-c4ccccc4)c4c(C)nn(C)c43)c(C)o2)cc1OC	nt	nt	6.2%	nt	nt	13.5
COc1ccc(S(N)(=O)=O)cc1C(=O)OCC(=O)N1CC(=O)Nc2ccccc21	-2.5%	63.7%	-5.8%	10.5%	4.9%	24.3
Oc1c(Br)cc(Br)cc1Br	8.8%	30.3%	-22.6%	3.4%	30.7%	-2.7
CSc1ncccc1C(=O)NNC(=O)c1ccc(NS(=O)(=O)c2cccs2)cc1	nt	0.1%	-7.8%	1.0%	-1.5%	-4.8
CCCOc1ccc(N2C(=O)CC(N3CC=C(c4ccccc4)CC3)C2=O)cc1 (stereo not given)	-5.6%	-11.3%	28.2µM*	-8.1%	14.0%	-32.6
CN(c1ccccc1)S(=O)(=O)c1nnc(NC(=O)C2CCCCC2)s1	1.7%	6.0%	-4.5%	11.7%	23.0%	11.2
